Screens deposited in PubChem BioAssay by National Center for Advancing Translational Sciences (NCATS).
Compounds with a hit are over-represented: about 7.9% of the library has one in this group of screens.
HCMV antiviral: inhibitors of human cytomegalovirus; HFF cells, HCMV-luciferase reporter, 72 h; hits give low values; activity change, negative = inhibition, % at 57.5 µM; 410,000 tested, 4.5% active; AID 1259415; in the data active = activity change below about -60%; inconclusive = no clear call, values can overlap the other calls; inactive = above about -39%
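Inhibition of viral replication was scored as loss of reporter luminescence in HFFs infected with HCMV-luciferase (MOI 1 PFU/cell) for 72 h; compounds tested at 2 doses, normalized to buffer and Salinomycin controls.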
MARV entry inh: Marburg virus entry inhibition; 300,000 tested, 1.8% active; Potency, µM (highest dose often 37.8 µM), for the others: at the highest dose activity change, negative = inhibition, most hits filed as inhibitors; Marburg virus pseudotyped entry inhibition, cell reporter; calls by dose curve; tested in HEK293 cells; also: potency is read from the fitted curve at half-maximal effect
HCV inh: inhibitors of hepatitis C virus infection | 340,000 tested, 3.4% active | Huh7.5.1 HCVcc-Cre infection, luciferase reporter, 44 h | Potency, µM (titrated, usually from 41.8 µM), without a hit: at the top dose activity change, negative = inhibition, hits mostly inhibitors; active = well fitted inhibition curve with a large enough effect; inconclusive = small, poorly fitted or top-dose-only effect, or another doubt; inactive = no such curve, though single readings can be large or run the other way; also: potency is read from the fitted curve at half-maximal effect
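Seed cells (1,000/well) for 4 h; treat with compound and infect with HCVcc-Cre, moi about 0.5. Incubate 44 h, then detect luciferase activity.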
LASV entry inh: inhibitors of Lassa virus binding or cell entry | Lassa virus pseudotype entry inhibition, cell reporter | Potency, µM (series often up to 37.9 µM), without a hit: at the highest dose activity change, negative = inhibition, hits mostly inhibitors | 300,000 tested, 1.2% active; calls by dose curve; tested in HEK293 cells; also: potency is read from the fitted curve at half-maximal effect; nearly all actives have a fitted effect of over 50% in size
FMDV antiviral: antivirals against foot and mouth disease virus; FMDV antiviral cell-based qHTS; Potency, µM (doses to about 57.9 µM), for inactives: top-dose activity change, negative = inhibition, usual class: inhibitors; 410,000 tested, 1.2% active; AID 1159524; calls by dose curve; tested in HEK293T cells; also: read-out not given here; potency is read from the fitted curve at half-maximal effect; nearly all actives have a fitted effect of over 45% in size
* = called active by the depositor; ? = inconclusive; . = no result given; ! = not active in a repeat; [ ] = dose if it differs, or a comment. % is scaled to controls: 0 for no effect and ±100 for the full control effect.

SMILES	HCMV antiviral	MARV entry inh	HCV inh	LASV entry inh	FMDV antiviral
COC(/C(C)=C/C=C/C(C)=C/c1coc(C)n1)C(C)C1CC(O)C2(C)OC2C=CC(C)C2CC(CC(=O)O2)CC2OC2C(=O)O1 (stereo unspecified)	-80*	6%	10%	1%	-26%
COC(=O)C1=C(c2cc3ccccc3o2)C[C@@H]2CC[C@H]1N2C(=O)N1CCCCC1	-17	.	?	.	?
O=C(CCN1C(=O)C2C3C=CC(C3)C2C1=O)Nc1nccs1 (stereo unspecified)	-69*	29%	25%	5%	-15%
Cc1ccc2nc3n(c(=O)c2c1)-c1cc2ccccc2cc1C(=O)NC3Cc1ccc(O)cc1 (stereo unspecified)	-92*	.	.	.	?
O=C(CCCCCCCC(=O)N1CCCCCC1)N1CCCCCC1	-31	-8%	-19%	-18%	-13%
Cc1ccc(C2C=C(c3ccc(Cl)cc3)Nc3nc(NC(=O)c4ccco4)nn32)cc1 (stereo unspecified)	-62*	?	.	-18%[46.1 µM]	?
Cc1ccc(C2Nc3cc(C)c(C)cc3-n3c(-c4ccccc4)c4c(=O)n(C)c(=O)n(C)c4c32)o1 (stereo unspecified)	-1	10%[46.1 µM]	.	10%[46.1 µM]	-17%
COc1cccc(NC(=O)CSc2nc3c(sc4ccccc43)c(=O)n2CCCN2CCCC2)c1	-102*	.	?	.	-16%
CC1CCCC(NC(=O)COC(=O)COc2ccc(Br)cc2)C1C (stereo unspecified)	-13	.	9%	.	-4%
CCCCCc1cc(O)c2c3c(c(=O)oc2c1)CN(C)CC3	-34	.	10µM*	.	10%
O=C(Nc1ccccc1)Nc1nnc(SCC(=O)N2CCCCC2)s1	2	.	.	?	?
COC(=O)c1ccccc1NC(=O)c1ccc2c(c1)OCCO2	45	2%[46.1 µM]	10µM*	-3%	19%
CCOc1ccc(CN2C(=O)c3ccccc3Sc3ccc(C(=O)NCc4ccc5c(c4)OCO5)cc32)cc1	26	?	.	-8%[46.1 µM]	-10%
COc1cccc(OC)c1C(=O)Nc1ccc2c(c1)CCCN2S(=O)(=O)c1ccc(C)cc1	-64*!	.	?	8%[46.1 µM]	-13%
O=[N+]([O-])c1ccc(-[n+]2c(-c3ccccc3)cc(-c3ccccc3)cc2-c2ccccc2)cc1	?	.	-12%	.	-12%
COc1ccc(NS(=O)(=O)c2cccc(C(=O)NNC(=O)c3ccccc3OC)c2)cc1	41	-16%	19%	6%[46.1 µM]	8%
CCN(CC)c1ccc(/C=N/NC(=O)c2c[nH]c3ccccc23)cc1	-67*	4%	?	11µM*	6%
CCOC(=O)Cn1c2c(c(=N)c3c1CCC3)CCC2	2	11%	-15%	7%	0%
Cc1ccc2c(c1)-n1c(nc3ccccc3c1=O)C(Cc1ccc(O)cc1)NC2=O (stereo unspecified)	2	.	1%	.	.
COc1ccc(N(Cc2cc3ccccc3[nH]c2=O)S(=O)(=O)c2ccc(C)cc2)cc1	?	.	-2%	.	-16%
CN(C)CCNc1cccc2sc3ccc(O)cc3c(=O)c12	-4	.	.	.	-16%
COc1ccc(Cn2c(=O)[nH]c3cc(C(=O)Nc4ccc(N5CCN(C)CC5)cc4)ccc32)cc1	-26	?	?	0%	-14%
O=C(NC(=S)NC1CCCCC1)c1ccccc1	-98*	21%	4%	?	86%
C[C@@H]1CC[C@H]2C(=O)N(Cc3cccc([N+](=O)[O-])c3)C[C@@H](O)CN2[C@@H]1c1ccc(Br)cc1	.	-13%[14.2 µM]	.	.	.
CCc1ccc(-n2c(SC(CC)C(=O)N(CC)CC)nc3n[nH]c(C)c3c2=N)cc1 (stereo unspecified)	-84*	.	.	-16%[46.1 µM]	?
SMILES	HCMV antiviral	MARV entry inh	HCV inh	LASV entry inh	FMDV antiviral
CN(CC(=O)Nc1cccc(F)c1)CC(=O)Nc1cccc(S(=O)(=O)N(C)c2ccccc2)c1	67	?	?	?	?
S=C(NCc1ccc2c(c1)OCO2)Nc1ccc2nsnc2c1	-66*	-36%[46.1 µM]	?	19%	34%
COc1cc2c(cc1OC)[C@@H]1O[C@](CCCCN3C(=O)c4ccccc4C3=O)(C2)Oc2c1c(=O)oc1ccccc21	.	3%[14.2 µM]	.	.	.
COc1ccccc1CNc1nc(NCCOc2ccccc2)c2sccc2n1	-39	.	.	.	-3%
c1ccc(-c2cnnc(-c3ccccn3)n2)cc1	-3	.	11%	.	50%
COc1ccccc1OCC(=O)Nc1cc(S(=O)(=O)N2CCCCC2)ccc1N1CCCCC1	-37	?	25µM*	?	?
Clc1ccccc1-c1nc(NCc2cccnc2)c2ccccc2n1	.	.	.	.	0%
CC1CCC(NC(=O)c2cc(S(=O)(=O)N(C)C)ccc2N2CCCC2)CC1 (stereo unspecified)	22	20%	11%	1%	60%
Cc1ccc(C(C)C)c(OCCCn2c(=O)oc3ccccc32)c1	-12	-24%[46.1 µM]	.	25%[46.1 µM]	-21%
CC1(C)C[C@@H]2C[C@@](C)(CN2C(=O)c2cc(COc3cccc(C(F)(F)F)c3)on2)C1	?	?	10µM*	-30%	-13%
Cc1cc(C)c(C2=CC(=O)C[C@H](c3ccc4c(c3)OCO4)C2)c(C)c1	-61*	1%	-13%	.	0%
COc1ccccc1N1CCN(/N=C/c2ccc([N+](=O)[O-])cc2)CC1	60	.	11µM*	.	25%
COc1ccc(CCNC(=O)c2c(N)n(CCN3CCOCC3)c3nc4ccccc4nc23)cc1OC	39	?	?	18µM*	.
Cc1ccc(CNC(=O)CSc2c3c(nc4cc(Cl)ccc24)CCCC3)o1	6	?	4.5µM*	21µM*	28µM*
CCN1CCCC1CNC(=O)C1CCN(Cc2nc(-c3cccc(Br)c3)oc2C)CC1 (stereo unspecified)	.	3.5µM*	2.5µM*	11µM*	-19%
N#CC1CC(c2ccccc2)=NN1c1ccccc1[N+](=O)[O-] (stereo unspecified)	-64*	?	?	?	22%
Cc1ccccc1C1c2[nH]c3ccccc3c2C[C@H]2C(=O)N(c3ccccc3C(=O)NCCN3CCOCC3)C(=O)N12 (stereo partly specified)	-32	.	?	.	-14%
Oc1ccc(Nc2nccc3[nH]c(-c4ccccc4)cc23)cc1	-1	.	.	.	.
CSc1c(SCc2ccccc2)cnn(-c2ccccc2)c1=O	4	28%	-14%	5.2µM*	-17%
C=CCc1ccc(OCCCCN2CCC(C)CC2)c(OC)c1	-30	15µM*	?	?	-11%
Cc1ccc(NC(=S)N(CCCN2CCN(C)CC2)Cc2cccs2)cc1	52	?	?	?	-3%
CCOC(=O)c1ccc(NC(=O)CCCn2nc(C)c3sc4ccccc4c3c2=O)cc1	-4	2%[46.1 µM]	.	21%[46.1 µM]	-12%
COC(=O)C1=C(c2ccc(F)cc2OCc2ccccc2)C[C@@H]2CC[C@H]1N2C(=O)NCc1ccccc1Cl	-63*	.	?	.	0%
Cn1c(CCNC(=O)c2ccccc2F)nnc1SCC(=O)Nc1nncs1	?	6%[46.1 µM]	-8%	.	-6%
